Reference: the supplement of paper PMC10933113
Counter-ions that a name gives are not always drawn. ± gives the uncertainty stated by the source.

system: THP-1; assay: CD86 surface expression induction over DMSO control (% over DMSO); higher = stronger dendritic cell activation; details: exposure time: 24 h
Description: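 hCLAT-like CD54 and CD86 surface expression on THP1 cells after 24 h exposure at a single concentration (highest non-cytotoxic concentration, or 100-200 µM if not cytotoxic). Flow cytometry (iQue) was run on 5,000 live cells.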

SMILES | CD86 surface expression induction
Nc1ccc(-c2ccccc2)cc1 [4-Biphenylamine hydrochloride] (100 µM) | -3.55 ± 5.8
S=C=NCc1ccccc1 (10 µM) | 64.3 ± 6.8
N#C/C=C/C#N [Fumaronitrile] (10 µM) | -2.66 ± 6.7
NNCc1ccccc1 (100 µM) | 2.81 ± 0.59
O=[N+]([O-])c1ccc(Oc2ccc(C(F)(F)F)cc2[N+](=O)[O-])cc1 [Fluorodifen] (10 µM) | -11.9 ± 9.2
[CH3][Hg][Cl] [Methyl mercuric (II) chloride] (10 µM) | 86 ± 7.1
CCCOC/C(=N\c1ccc(Cl)cc1C(F)(F)F)n1ccnc1 [Triflumizole] (10 µM) | -11.1 ± 7.1
[OH-].c1cc[c]([Sn+]([c]2ccccc2)[c]2ccccc2)cc1 [Triphenyltin hydroxide] (10 µM) | 77.3 ± 9.9
c1ccc(Nc2ccc(Nc3ccccc3)cc2)cc1 [N,N'-Diphenyl-p-phenylenediamine] (200 µM) | -11.2 ± 8.1
OC[P+](CO)(CO)CO [Tetrakis(hydroxymethyl)phosphonium SO4] (100 µM) | 6.79 ± 11
CC(C)OC(=S)S [Proxan-sodium] (10 µM) | -16.7 ± 6.5
CS/C(C)=N\OC(=O)N(C)SN(C)C(=O)O/N=C(\C)SC [Thiodicarb] (10 µM) | -14.6 ± 7.8
O=C1C(Cl)=C(Cl)C(=O)C(Cl)=C1Cl [Chloranil] (100 µM) | 16.6 ± 9.4
COc1ccc2[nH]cc(CCN(C(C)C)C(C)C)c2c1 [5-Methoxy-N,N-diisopropyltryptamine hydrochloride] (224.7 µM) | -4.94 ± 3.2
C=CC(=O)OCC(COC(=O)C=C)(COC(=O)C=C)COC(=O)C=C [Pentaerythritol tetraacrylate] (10 µM) | 8.9 ± 7.2
Nc1ccc([N+](=O)[O-])cc1N [4-Nitro-1,2-phenylenediamine] (100 µM) | -1.29 ± 1.9
CCC(C)(c1ccc(O)cc1)c1ccc(O)cc1 [Bisphenol B] (200 µM) | 4.76 ± 3
COc1ccc(C(c2ccc(OC)cc2)C(Cl)(Cl)Cl)cc1 [Methoxychlor] (200 µM) | 70.8 ± 55
N#CCC#N [Propanedinitrile] (199 µM) | -2.3 ± 0.49
CCc1cccc(CC)c1N(COC)C(=O)CCl [Alachlor] (100 µM) | 22.3 ± 7.5

SMILES | CD86 surface expression induction
CN(C)c1ccc(N(C)C)cc1 [*N,N,N',N'-Tetramethyl-p-phenylenediamine] (200 µM) | 52.4 ± 59
Nc1ccc(Cl)cc1N [4-Chloro-1,2-diaminobenzene*] (200 µM) | 71.3 ± 120
Nc1cc(Cl)ccc1O [2-Amino-4-chlorophenol] (200 µM) | 41.9 ± 31
O=C(O)c1ccc(=O)[nH]c1 [6-Hydroxynicotinic acid] (100 µM) | -4.7 ± 6.2
O=C(CCl)c1ccccc1 [2-Chloroacetophenone] (100 µM) | 8.54 ± 19
c1ccc2sc(SNC3CCCCC3)nc2c1 [N-Cyclohexyl-2-benzothiazolesulfenamide] (100 µM) | 8.63 ± 9.4
CC(C)(C)C(=O)CCl [1-Chloro-3,3-dimethyl-butan-2-one] (200 µM) | -2.11 ± 2.4
CCOC(=O)NC(=S)Nc1ccccc1NC(=S)NC(=O)OCC [Thiophanate] (100 µM) | 10.2 ± 18
O=[N+]([O-])c1cc([N+](=O)[O-])c2ccccc2c1 [1,3-Dinitronaphthalene] (200 µM) | 2.95 ± 4.5
c1ccc2c(c1)OCC(C1=NCCN1)O2 (centres undefined) [Idazoxan] (10 µM) | -10.6 ± 13
ClC1=C(Cl)C(Cl)(Cl)C(Cl)=C1Cl [Hexachlorocyclopentadiene] (200 µM) | 99.2 ± 97
ClC1=C(Cl)C2(Cl)C3C(Cl)C(Cl)CC3C1(Cl)C2(Cl)Cl (centres undefined) [Chlordane] (200 µM) | 33.3 ± 45
O=[N+]([O-])c1c(Cl)c(Cl)c(Cl)c(Cl)c1Cl [Pentachloronitrobenzene] (100 µM) | 55.3 ± 53
CC(C)CC(C)Nc1ccc(Nc2ccccc2)cc1 (centres undefined) [N-(1,3-Dimethylbutyl)-N'-phenyl-p-phenylenediamine] (10 µM) | 59.8 ± 11
NNC(N)=S [Thiosemicarbazide] (10 µM) | -15.6 ± 6.4
COc1ccccc1N [2-Methoxyaniline hydrochloride] (100 µM) | -19.9 ± 30
C[C@@H]1O[C@@H](O[C@H]2C[C@@H](O)[C@]3(CO)[C@H]4[C@H](O)C[C@]5(C)[C@@H](C6=CC(=O)OC6)CC[C@]5(O)[C@@H]4CC[C@]3(O)C2)[C@H](O)[C@H](O)[C@H]1O [Ouabain] (10 µM) | 51.7 ± 16
Fc1ccc(Oc2ccnc3cc(Cl)cc(Cl)c23)cc1 [Quinoxyfen] (200 µM) | 2.53 ± 5
CCC(C)(NC(=O)c1cc(Cl)c(C)c(Cl)c1)C(=O)CCl (centres undefined) [Zoxamide] (10 µM) | -5.9 ± 2.3
